Publication PMC4336329 (PLoS ONE, 2015)
About 14,000 (4.5%) of roughly 310,000 compounds showed an effect of 50% or more. Effects have a minus sign here. The sample holds strong results, similar compounds and a random draw of the others, so the mix is not that of the screen.

target: human ether-à-go-go-related gene (hERG) potassium channel (human, UniProt Q12809); test: primary screen, population patch clamp on CHO cells stably expressing hERG; higher = less effect of the substance
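Note: peak tail current of the secondary pulse compared with the same well before compound.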

human ether-à-go-go-related gene (hERG) potassium channel, sequence (Q12809 whole entry, looked up): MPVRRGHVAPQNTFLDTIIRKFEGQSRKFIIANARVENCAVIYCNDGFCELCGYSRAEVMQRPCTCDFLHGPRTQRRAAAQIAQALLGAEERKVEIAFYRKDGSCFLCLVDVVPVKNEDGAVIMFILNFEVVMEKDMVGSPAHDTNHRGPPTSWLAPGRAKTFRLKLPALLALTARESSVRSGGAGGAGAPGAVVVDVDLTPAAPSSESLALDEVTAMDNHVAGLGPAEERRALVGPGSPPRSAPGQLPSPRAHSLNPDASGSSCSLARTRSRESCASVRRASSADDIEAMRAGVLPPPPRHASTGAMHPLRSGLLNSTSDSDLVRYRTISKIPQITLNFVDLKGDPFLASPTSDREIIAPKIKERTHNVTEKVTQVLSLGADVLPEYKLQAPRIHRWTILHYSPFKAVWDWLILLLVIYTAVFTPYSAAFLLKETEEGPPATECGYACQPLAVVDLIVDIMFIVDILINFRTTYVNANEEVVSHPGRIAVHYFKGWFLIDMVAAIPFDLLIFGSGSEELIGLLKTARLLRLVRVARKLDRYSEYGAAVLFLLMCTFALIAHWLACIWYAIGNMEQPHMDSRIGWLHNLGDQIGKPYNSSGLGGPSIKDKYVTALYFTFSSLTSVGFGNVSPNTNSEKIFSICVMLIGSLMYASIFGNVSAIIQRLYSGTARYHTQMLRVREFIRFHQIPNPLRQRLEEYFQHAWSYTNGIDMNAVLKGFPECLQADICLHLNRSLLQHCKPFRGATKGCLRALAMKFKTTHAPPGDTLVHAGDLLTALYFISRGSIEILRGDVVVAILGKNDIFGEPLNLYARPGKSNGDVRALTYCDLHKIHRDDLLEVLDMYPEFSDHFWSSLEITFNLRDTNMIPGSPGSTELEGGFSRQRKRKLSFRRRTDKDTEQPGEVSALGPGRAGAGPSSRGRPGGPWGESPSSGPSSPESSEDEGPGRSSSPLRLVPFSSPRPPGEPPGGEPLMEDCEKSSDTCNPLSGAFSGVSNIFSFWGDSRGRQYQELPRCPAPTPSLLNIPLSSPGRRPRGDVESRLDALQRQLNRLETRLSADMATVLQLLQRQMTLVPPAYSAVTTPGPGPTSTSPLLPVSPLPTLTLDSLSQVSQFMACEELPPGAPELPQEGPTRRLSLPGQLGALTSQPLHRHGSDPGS

SMILES | hERG current change (%, negative = inhibition) at 10uM [%]
O=C(NCC(c1ccco1)N1CCCCC1)c1ccc(NS(=O)(=O)c2ccc(F)cc2)cc1 (stereo not drawn) | -13
C/C(=N\Nc1nc2ccccc2[nH]1)c1cccs1 | -19.2
COc1cc(OC)cc(C(=O)NC(=S)Nc2cc3oc4ccccc4c3cc2OC)c1 | 18.5
O=C(CCC(=O)N1CCOc2ccccc21)NC1CCCCCC1 | -20.8
CCN1CC2([N+](=O)[O-])CC=C(Cl)C([N+](=O)[O-])(C1)C2 (stereo not drawn) | 13.9
COc1ccc(CC(=O)NCCS(=O)(=O)N2CCN(c3ccccc3)CC2)cc1 | 12.7
O=C(NCc1cccs1)C1CCN(S(=O)(=O)c2ccc3c(c2)OCCO3)CC1 | 16.5
COc1ccc(CN2CCN(C3CCC3)CC2CCO)c(F)c1 (stereo not drawn) | 9.71
Cc1ccc(S(=O)(=O)N(CC(=O)NCc2ccncc2)C2CCCCC2)cc1 | -63
Cn1c(SCc2ccc([N+](=O)[O-])cc2)nc2c(c1=O)SCC2 | -67.5
CC(C)Oc1ccc(C(CC(=O)O)NC(=O)Cc2ccc(Cl)cc2)cc1 (stereo not drawn) | 24.8
CC(=O)c1ccc(NC(=O)C(C)OC(=O)c2ccc(NS(=O)(=O)c3ccc(F)c(F)c3)cc2)cc1 (stereo not drawn) | -6.98
COc1ccc(C(=O)C2CCCN(C/C=C/c3ccccc3OC)C2)c(OC)c1 (stereo not drawn) | -77.5
Cc1ccc(S(=O)(=O)c2nc(S(C)(=O)=O)sc2N2CCC(C(N)=O)CC2)cc1 | 7.6
O=C(Cn1c(SCC(=O)NC2CCCC2)nnc1-c1ccncc1)Nc1ccc2c(c1)OCO2 | -11.7
O=C(O)C(=O)O.O=C(c1cccs1)N1CCN(Cc2cccc([N+](=O)[O-])c2)CC1 | -33.1
CCCSCCCNC(=O)Cn1cc2c(n1)CCC(C)C2 (stereo not drawn) | -12.8
CN1CCN(c2ccccc2NC(=O)c2c(F)cccc2F)CC1 | -19.9
COc1ccc(CC(=O)NC(C)CCc2ccccc2)cc1 (stereo not drawn) | 5.43
COc1ccc(CNC(=O)C2CCN(c3nccs3)CC2)cc1 | -31.8
CCOc1ccccc1N1CCN(Cc2ccc(OC)c(OC)c2)CC1 | -69.2
O=C(O)C(=O)O.c1ccc(COc2ccc(OCCN3CCCCC3)cc2)cc1 | -70.2
COc1ccccc1NC(=O)N(CCN1CCCC1)Cc1cc2cc(C)ccc2[nH]c1=O | -64.8

SMILES | hERG current change (%, negative = inhibition) at 10uM [%]
O=C(/C=C/c1cccc(Br)c1)NC1CCN(Cc2ccccc2)CC1 | -71.1
CN(C)S(=O)(=O)c1cccc(-c2cn3cc(Cl)ccc3n2)c1 | 7.03
O=C(O)C(=O)O.O=C(c1ccccc1)N1CCN(Cc2ccccc2)CC1 | -9.23
Cc1ccc(S(=O)(=O)/C(C#N)=C/c2c(Oc3ccc(Cl)cc3)nc3c(C)cccn3c2=O)cc1 | 19.3
COc1ccc(-n2ncc3c2CC(C)(C)CC3NC(=O)c2ccc(OC)o2)cc1 (stereo not drawn) | -50.2
O=C(CN1CCOc2ccccc21)N1CCC(Cc2ccccc2)CC1 | -26.3
COc1ccc(C(=O)NC(=S)Nc2ccc(S(=O)(=O)Nc3cc(OC)ncn3)cc2)cc1 | 15.4
COCCNC(=O)c1cc(-c2ccc(OC)c(OC)c2)on1 | -1.95
Cc1cccc(NC(=S)NC2CC3CCC(C2)N3Cc2ccco2)c1 (stereo not drawn) | -43.5
Cc1ccc(C(=O)c2cc3c(cc2[N+](=O)[O-])OCCO3)cc1 | -9.5
COc1cccc(-c2cc(C(=O)N3CCN(Cc4ccccc4)CC3)no2)c1 | -15.7
CC12CCC3c4ccc(O)cc4CCC3C1CC(O)C2O (stereo not drawn) | 19.5
Cc1ccc(CNC(=O)CN2C(=O)CSc3ccc(S(=O)(=O)N4CCC(C)CC4)cc32)cc1 | -27.4
Cc1cc(N2CCOCC2)n2cc(-c3ccc(F)cc3)nc2n1 | -69
CC(C(=O)Nc1cccc(S(=O)(=O)N2CCOCC2)c1)N1CCN(C/C=C/c2ccccc2)CC1 (stereo not drawn) | -75
COc1ccc(/C=C(/NC(=O)c2ccc(Br)cc2)C(=O)N2CCOCC2)cc1 | 5.5
COc1cc2nc(Nc3cccc(F)c3)nc(N)c2cc1OC.Cl | -17.7
CC1CCN(S(=O)(=O)c2ccc3c(c2)N(CC(=O)NCc2cccnc2)C(=O)CS3)CC1 | -53.3
CCCCn1c(SCC(N)=O)nc2c(sc3ccccc32)c1=O | -12.4
COc1cccc(C(=O)N2CCN(C(=O)COc3ccc4ccccc4c3)CC2)c1 | -47.4
O=C(C1CCCN(S(=O)(=O)c2ccccc2)C1)N1CCCCCC1 (stereo not drawn) | -2.74
CCN1CCN(C(=O)CCNC(=O)Cn2ccc3ccccc3c2=O)CC1 | 13.9
